From PubChem BioAssay (NCI)
About 83,000 compounds went through this panel and 20% of them were active in at least one assay; those are over-represented in the sample as a whole.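 Growth was measured after 48 h exposure to one concentration of compound in 96-well plates. Values under 10 count as active.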 A number with no mark means an inactive call. Activity calls are given as the source filed them.

test system: SK-MEL-2 melanoma; experiment: NCI-60 one-dose screen, 48 h (100 = growth as untreated, 0 = no growth, -100 = all killed); details: 10 µM unless noted

Question: How did the growth turn out when `CS(=O)(=O)Nc1cccc(C(=O)NCc2ccc(N3CCOCC3)cc2)c1` was run?
Answer: The growth was 96.7%.

Question: For `COc1ccc(S(=O)(=O)ON=C2C=C(C)C(=O)C(C)=C2)cc1`, which growth is on record?
Answer: The growth was 82.5%.

Question: With `CCOC(=O)c1c(Cl)c2c(n1Cc1cc(OC)cc(OC)c1)-c1oncc1CCC2` as the compound, how does the growth read?
Answer: Its growth is 44.6%.

Question: `CCN1CCN(c2ccc(Nc3ncc4ccc5ncn(C(C)C)c5c4n3)nc2)CC1` was tested. Which growth did it give?
Answer: The growth was -56.7% (active).

Question: `Nc1nc2c(s1)CCc1c-2c(Br)n(Cc2ccccc2)c1Br` was tested. Which growth did it give?
Answer: Its growth is 99.7%.

Question: With `O=c1onc(-c2ccccc2)c2ccccc12` as the compound, how does the growth read?
Answer: The growth was 118%.

Question: With `CCCCCn1c(=N)n(CC(O)COc2cccc(C)c2)c2ccccc21` (centres undefined) as the compound, how does the growth read?
Answer: The growth was -34.1% (active).

Question: With `COc1ccc(-c2nn(-c3ccc(NC(=O)c4ccc(Cl)c(Cl)c4)cc3)cc2-c2ccncc2)cc1Cl` as the compound, how does the growth read?
Answer: The growth was 43.5%.

Question: How did the growth turn out when `CCC(C)Oc1cc(/C=N/NC(=O)c2cnn3c2NC(c2ccccc2)C3)ccc1OC` (centres undefined) was run?
Answer: Its growth is 35.6%.

Question: Which growth does the source give for `C=C[C@H]1C[C@@H]2C[C@@H]3[C@H]4C/C=C\C(=O)NCCCC5NC(=O)C(=C(O)/C=C/[C@@H]4CC(=O)[C@H]3[C@@H]2[C@H]1C)C5=O` (some centres undefined) here?
Answer: Its growth is -54% (active).

Question: Which growth does the source give for `Cc1nc2ccc(Cl)cc2n1C` here?
Answer: The growth was 101%.

Question: With `Fc1c[c-]c(-c2ccccn2)c(F)c1.Fc1c[c-]c(-c2ccccn2)c(F)c1.[Cl][Pt+].[Cl][Pt+].c1ccc([PH+](C[PH+](c2ccccc2)c2ccccc2)c2ccccc2)cc1` as the compound, how does the growth read?
Answer: Its growth is 8.6% (active).

Question: How did the growth turn out when `O=C(NCc1cccnc1)c1ccc([N+](=O)[O-])o1` was run?
Answer: Its growth is -16.7% (active).

Question: With `COc1ccc(NS(=O)(=O)c2ccc(-c3cnc(C4CC4)o3)cc2)cc1` as the compound, how does the growth read?
Answer: Its growth is 46.6%.

Question: How did the growth turn out when `NC1=NC(c2ccccc2OS(=O)(=O)c2ccc(Br)cc2)n2c(nc3ccccc32)N1` (centres undefined) was run?
Answer: Its growth is 101%.

Question: For `O=C(Nc1ccccc1)Oc1cccc2cccnc12`, which growth is on record?
Answer: Its growth is 93.9%.

Question: For `COC(=O)c1c2c(c(C)[n+]([O-])c1C)C(=O)C=C(NCc1cccc(OC)c1)C2=O`, which growth is on record?
Answer: The growth was -64.6% (active).

Question: With `O=C(c1cnn2c1NC(c1ccc(F)cc1)C2)N1CCCCC1` (centres undefined) as the compound, how does the growth read?
Answer: The growth was 104%.

Question: With `COc1cc(/C=C/C(=O)C(=Cc2ccc(F)c(F)c2)C(=O)/C=C/c2ccc(O)c(OC)c2)ccc1O` as the compound, how does the growth read?
Answer: Its growth is 6.91% (active).

Question: For `CCOC(=O)c1[nH]c2cc(Cl)ccc2c1[C@@H](C(=O)NC(C)(C)C)N(CC)C(=O)CCCCC#Cc1cccc2c1CN(C1CCC(=O)NC1=O)C2=O` (some centres undefined), which growth is on record?
Answer: Its growth is -13.2% (active).

Question: `COc1cc(C2C3=C(COC3=O)N(CCO)c3cc4c(cc32)OCO4)cc(OC)c1O` (centres undefined) was tested. Which growth did it give?
Answer: Its growth is 25%.

Question: How did the growth turn out when `CCCCCCCC/C=C\CCCCCCCCOc1cccc(CC(=O)NCC[N+]2(C)CCOCC2)c1` was run?
Answer: The growth was 104%.

Question: `COc1ccccc1CNCCCCCCCCCCCCN1C(=O)c2ccc3c4c(ccc(c24)C1=O)C(=O)N(CCCCCCCCCCCCNCc1ccccc1OC)C3=O` was tested. Which growth did it give?
Answer: The growth was 107%.

Question: How did the growth turn out when `CC(C)NCC(O)COc1ccc(CCOCC2CC2)cc1` (centres undefined) was run?
Answer: The growth was 109%.

Question: With `Clc1ccc(C2=NN(c3ccccc3)[C@H](c3cn(-c4ccccc4)nc3-c3ccccc3)C2)cc1` as the compound, how does the growth read?
Answer: The growth was 97.7%.

test system: EKVX NSCLC; experiment: as above; details: 10 µM unless noted

Question: How did the growth turn out when `CC(C)OC1=C(Cl)C(=O)c2ccccc2C1=O` was run?
Answer: Its growth is 103%.

Question: With `NC(=S)N/N=C1\c2ccccc2-c2c(F)c(F)c(F)c(F)c21` as the compound, how does the growth read?
Answer: Its growth is 87.3%.

Question: Which growth does the source give for `COCCOC1=C(Cl)C(=O)c2ccccc2C1=O` here?
Answer: The growth was 38.9%.

Question: With `O=C1C(OCCOc2ccccc2)=C(OCCOc2ccccc2)C(=O)c2ccccc21` as the compound, how does the growth read?
Answer: Its growth is 103%.

Question: With `N#Cc1c(O)c2c(c(O)c1C#N)C(=O)c1ccccc1C2=O` as the compound, how does the growth read?
Answer: The growth was 87.3%.

Question: Which growth does the source give for `COc1cc(/C=C/C(=O)CC(=O)/C=C/c2cc(Br)c(OC)c(OC)c2)cc(Br)c1OC` here?
Answer: The growth was 105%.

Question: Which growth does the source give for `CCN1CCN(c2ccc(Nc3ncc4ccc5ncn(C(C)C)c5c4n3)nc2)CC1` here?
Answer: The growth was -6.84% (active).

Question: How did the growth turn out when `O=c1onc(-c2ccccc2)c2ccccc12` was run?
Answer: The growth was 121%.

Question: With `COc1ccc(-c2nn(-c3ccc(NC(=O)c4ccc(Cl)c(Cl)c4)cc3)cc2-c2ccncc2)cc1Cl` as the compound, how does the growth read?
Answer: The growth was 56.4%.

Question: How did the growth turn out when `COc1cccc(OC)c1OC(=O)c1ccccc1` was run?
Answer: The growth was 95.8%.

Question: `C=C[C@H]1C[C@@H]2C[C@@H]3[C@H]4C/C=C\C(=O)NCCCC5NC(=O)C(=C(O)/C=C/[C@@H]4CC(=O)[C@H]3[C@@H]2[C@H]1C)C5=O` (some centres undefined) was tested. Which growth did it give?
Answer: Its growth is 61.6%.

Question: Which growth does the source give for `C=C1CC[C@@H]2[C@@](C)(CCC[C@]2(C)C(=O)O)[C@@H]1CC[C@H](CO)CCO` here?
Answer: Its growth is 108%.

Question: How did the growth turn out when `Fc1c[c-]c(-c2ccccn2)c(F)c1.Fc1c[c-]c(-c2ccccn2)c(F)c1.[Cl][Pt+].[Cl][Pt+].c1ccc([PH+](C[PH+](c2ccccc2)c2ccccc2)c2ccccc2)cc1` was run?
Answer: Its growth is 12.4%.

Question: `O=C(NCc1cccnc1)c1ccc([N+](=O)[O-])o1` was tested. Which growth did it give?
Answer: The growth was 62.1%.

Question: How did the growth turn out when `COc1ccc(NS(=O)(=O)c2ccc(-c3cnc(C4CC4)o3)cc2)cc1` was run?
Answer: The growth was 69.9%.

Question: Which growth does the source give for `NC1=NC(c2ccccc2OS(=O)(=O)c2ccc(Br)cc2)n2c(nc3ccccc32)N1` (centres undefined) here?
Answer: The growth was 99.1%.

Question: Which growth does the source give for `O=C(Nc1ccccc1)Oc1cccc2cccnc12` here?
Answer: The growth was 82.2%.

Question: How did the growth turn out when `CCC12CCC3c4ccc(O)cc4CCC3C1CC(O)C2O` (centres undefined) was run?
Answer: Its growth is 83.7%.

Question: Which growth does the source give for `Cc1ccc(S(=O)(=O)N2CCc3ccc(O)c4c3C2Cc2ccc3c(c2-4)OCO3)cc1` (centres undefined) here?
Answer: The growth was 49.3%.

Question: `COC(=O)c1c2c(c(C)[n+]([O-])c1C)C(=O)C=C(NCc1cccc(OC)c1)C2=O` was tested. Which growth did it give?
Answer: Its growth is -68.7% (active).

Question: `O=C1NC(=O)C2(CCCC2C(=O)O)N1` (centres undefined) was tested. Which growth did it give?
Answer: Its growth is 94.2%.

Question: With `CON=C1C[C@]2(C[C@@H]3C[C@@H](C/C=C(\C)C[C@@H](C)/C=C/C=C4\CO[C@@H]5[C@H](O)C(C)=C[C@@H](C(=O)O3)[C@]45O)O2)O[C@H](/C(C)=C/C(C)C)[C@H]1C` as the compound, how does the growth read?
Answer: Its growth is 20%.

Question: For `COc1cc(/C=C/C(=O)C(=Cc2ccc(F)c(F)c2)C(=O)/C=C/c2ccc(O)c(OC)c2)ccc1O`, which growth is on record?
Answer: The growth was 72.1%.

Question: For `O=C1/C(=C/c2ccccc2F)CNC/C1=C\c1ccccc1F`, which growth is on record?
Answer: Its growth is 22.4%.

Question: For `COc1cc(C2C3=C(COC3=O)N(CCO)c3cc4c(cc32)OCO4)cc(OC)c1O` (centres undefined), which growth is on record?
Answer: Its growth is 57.2%.

Question: For `CCCCCCCC/C=C\CCCCCCCCOc1cccc(CC(=O)NCC[N+]2(C)CCOCC2)c1`, which growth is on record?
Answer: Its growth is 94.6%.

Question: For `COc1ccccc1CNCCCCCCCCCCCCN1C(=O)c2ccc3c4c(ccc(c24)C1=O)C(=O)N(CCCCCCCCCCCCNCc1ccccc1OC)C3=O`, which growth is on record?
Answer: The growth was 109%.

Question: For `CC(C)NCC(O)COc1ccc(CCOCC2CC2)cc1` (centres undefined), which growth is on record?
Answer: Its growth is 98.4%.

Question: How did the growth turn out when `Clc1ccc(C2=NN(c3ccccc3)[C@H](c3cn(-c4ccccc4)nc3-c3ccccc3)C2)cc1` was run?
Answer: Its growth is 94.9%.
